{
  "source": "PubChem BioAssay (EPA / NIEHS)",
  "key": {"[1]": {"target": "Estrogen receptor (Homo sapiens) (UniProt P03372)", "sequence (P03372 whole entry, looked up, the tested form may be a part)": "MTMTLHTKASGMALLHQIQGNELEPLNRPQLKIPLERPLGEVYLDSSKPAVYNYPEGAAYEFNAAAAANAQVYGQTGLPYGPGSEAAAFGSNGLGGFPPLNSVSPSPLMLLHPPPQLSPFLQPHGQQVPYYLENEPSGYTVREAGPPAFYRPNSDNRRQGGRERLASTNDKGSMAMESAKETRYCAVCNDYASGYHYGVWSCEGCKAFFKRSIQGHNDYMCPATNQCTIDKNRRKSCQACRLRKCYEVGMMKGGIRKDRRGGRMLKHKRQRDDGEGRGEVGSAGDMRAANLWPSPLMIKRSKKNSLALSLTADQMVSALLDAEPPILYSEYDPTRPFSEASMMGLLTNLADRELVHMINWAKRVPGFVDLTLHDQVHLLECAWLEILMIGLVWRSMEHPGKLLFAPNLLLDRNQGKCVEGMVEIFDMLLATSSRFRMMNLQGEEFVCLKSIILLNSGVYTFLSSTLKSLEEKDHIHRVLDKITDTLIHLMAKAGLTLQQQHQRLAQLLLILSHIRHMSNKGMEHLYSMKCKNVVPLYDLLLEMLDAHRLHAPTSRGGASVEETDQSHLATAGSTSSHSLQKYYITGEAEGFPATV", "test": "NVS_NR_hER: NovaScreen (NVS) Nuclear Receptor Binding Assay for human Estrogen Receptor (ER) (AID 2283348)", "outline": "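Scintillation signal from bound radioligand was measured 18 hours after chemical addition to cell-free MCF7 protein extracts, with DMSO as baseline. Activity was scored as signal loss; compounds ran first at 25 uM in duplicate.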"}, "[2]": {"target": "Estrogen receptor (Homo sapiens) (UniProt P03372)", "test": "OT_ER_ERaERa_1440: Odyssey Thera (OT) 24-hour HEK293T Protein-Complementation Assay for Estrogen Receptor-alpha/-alpha Homodimer (AID 2283349);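 also: hits raise fluorescence above DMSO for agonists and antagonists alike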", "outline": "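Protein-fragment complementation between two human ERα ligand-binding domains (aa 310-547) in stably transfected HEK293T cells was monitored after 24 h treatment, using fluorescence intensity relative to vehicle controls.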"}, "[3]": {"target": "Estrogen receptor (Homo sapiens) (UniProt P03372)", "test": "OT_ER_ERaERa_0480: Odyssey Thera (OT) 8-hour HEK293T Protein-Complementation Assay for Estrogen Receptor-alpha/-alpha Homodimer (AID 2283351);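 also: rise in fluorescence from reassembled reporter fragments on ERα LBD homodimer in nucleus or whole cell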", "outline": "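Binding reporter in which dimerisation of ERα LBD (aa 310-547) fusions reconstitutes a fluorescent reporter in HEK293T cells. Compounds incubated 8 h; mean fluorescence intensity increase versus DMSO scored.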"}, "[4]": {"target": "T1, Estrogen receptor (Homo sapiens) + Estrogen receptor beta (Homo sapiens) (UniProt P03372+Q92731)", "T1 sequence (P03372 whole entry, looked up, the tested form may be a part)": "as above", "T1 sequence (Q92731 whole entry, looked up, the tested form may be a part)": "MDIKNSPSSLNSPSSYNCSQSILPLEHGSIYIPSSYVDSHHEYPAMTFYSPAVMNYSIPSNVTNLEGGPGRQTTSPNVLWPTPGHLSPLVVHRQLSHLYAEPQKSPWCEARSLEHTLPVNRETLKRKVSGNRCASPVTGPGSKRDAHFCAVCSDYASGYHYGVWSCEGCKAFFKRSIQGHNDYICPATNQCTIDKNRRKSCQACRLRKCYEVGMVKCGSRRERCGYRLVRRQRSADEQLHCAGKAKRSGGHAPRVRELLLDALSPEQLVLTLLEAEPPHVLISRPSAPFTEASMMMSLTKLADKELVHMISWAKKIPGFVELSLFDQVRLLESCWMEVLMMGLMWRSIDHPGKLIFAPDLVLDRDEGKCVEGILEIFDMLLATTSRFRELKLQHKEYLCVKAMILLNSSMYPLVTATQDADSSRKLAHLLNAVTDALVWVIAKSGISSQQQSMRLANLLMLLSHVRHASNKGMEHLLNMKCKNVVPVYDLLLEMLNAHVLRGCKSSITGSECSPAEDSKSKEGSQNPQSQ", "test": "OT_ER_ERaERb_0480: Odyssey Thera (OT) 8-hour HEK293T Protein-Complementation Assay for Estrogen Receptor-alpha/-beta Heterodimer (AID 2283352)", "outline": "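Fluorescence increase from reconstituted reporter fragments, quantified by laser scanning cytometer, reflects ER-alpha/ER-beta heterodimer formation in human HEK293T cells. Exposure 8 h; positive-direction fitting against DMSO vehicle.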"}, "[5]": {"target": "T1, Estrogen receptor (Homo sapiens) + Estrogen receptor beta (Homo sapiens)", "test": "OT_ER_ERaERb_1440: Odyssey Thera (OT) 24-hour HEK293T Protein-Complementation Assay for Estrogen Receptor-alpha/-beta Homodimer (AID 2283356);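 also: heteromer of ER alpha and ER beta binding domains; hits raise reporter fluorescence and both agonists and antagonists give an increase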", "outline": "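Fragment complementation between ER alpha (310-547) and ER beta (263-489) ligand-binding domains in HEK293T cells; signal read 24 h post-dosing by laser scanning cytometer. Gain of fluorescence relative to DMSO fitted.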"}, "[6]": {"target": "Androgen Receptor/SRC-1 Co-activator, AR (gene 367) (UniProt P10275)", "sequence (P10275 whole entry, looked up, the tested form may be a part)": "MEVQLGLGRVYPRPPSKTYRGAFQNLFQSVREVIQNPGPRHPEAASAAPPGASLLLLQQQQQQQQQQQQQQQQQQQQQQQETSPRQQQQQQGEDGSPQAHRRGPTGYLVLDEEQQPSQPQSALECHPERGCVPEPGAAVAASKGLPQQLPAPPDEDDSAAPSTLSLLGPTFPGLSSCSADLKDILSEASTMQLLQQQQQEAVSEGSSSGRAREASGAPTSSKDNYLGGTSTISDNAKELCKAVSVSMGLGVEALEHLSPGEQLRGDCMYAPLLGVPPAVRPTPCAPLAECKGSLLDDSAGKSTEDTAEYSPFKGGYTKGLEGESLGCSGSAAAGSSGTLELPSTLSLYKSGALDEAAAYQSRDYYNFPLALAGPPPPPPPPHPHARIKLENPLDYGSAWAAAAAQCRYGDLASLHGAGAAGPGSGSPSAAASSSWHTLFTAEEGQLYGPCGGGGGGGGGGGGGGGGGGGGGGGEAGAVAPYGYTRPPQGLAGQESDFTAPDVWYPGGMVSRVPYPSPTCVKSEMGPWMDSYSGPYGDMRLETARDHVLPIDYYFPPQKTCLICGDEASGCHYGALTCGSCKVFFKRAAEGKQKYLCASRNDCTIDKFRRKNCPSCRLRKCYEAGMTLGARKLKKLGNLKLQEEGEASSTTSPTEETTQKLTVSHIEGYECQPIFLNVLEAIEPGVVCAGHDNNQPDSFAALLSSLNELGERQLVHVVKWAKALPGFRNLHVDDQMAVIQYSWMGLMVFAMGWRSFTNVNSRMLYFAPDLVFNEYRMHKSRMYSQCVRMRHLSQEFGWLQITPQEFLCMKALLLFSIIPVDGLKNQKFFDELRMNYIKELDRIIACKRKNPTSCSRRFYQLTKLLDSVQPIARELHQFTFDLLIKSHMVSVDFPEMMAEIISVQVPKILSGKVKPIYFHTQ", "test": "OT_AR_ARSRC1_0960: Odyssey Thera (OT) 16-hour HEK293T Protein-Complementation Assay for Androgen Receptor/SRC-1 Co-activator (AID 2283353);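 also: actives raise the signal above DMSO so potency reflects increased AR and SRC-1 complex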", "outline": "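Interaction of AR with SRC-1 was followed by YFP fragment complementation in HEK293T cells after 16 h of dosing. Gain of nuclear-over-cytoplasmic 488 nm fluorescence against DMSO controls defined activity.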"}, "[7]": {"target": "Androgen Receptor/SRC-1 Co-activator, AR (gene 367) (UniProt P10275)", "test": "OT_AR_ARSRC1_0480: Odyssey Thera (OT) 8-hour HEK293T Protein-Complementation Assay for Androgen Receptor/SRC-1 Co-activator (AID 2283354);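 also: hits raise the complementation signal above DMSO so AC50 marks enhancers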", "outline": "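Measures AR/SRC-1 binding by Venus YFP fragment complementation in HEK293T stable lines at 8 h post-dose. Imaging quantifies the 488nm nucleus/cytoplasm ratio in ≥400 cells; DMSO defines baseline.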"}, "[8]": {"target": "Bile acid receptor (Homo sapiens) (UniProt Q96RI1)", "sequence (Q96RI1 whole entry, looked up)": "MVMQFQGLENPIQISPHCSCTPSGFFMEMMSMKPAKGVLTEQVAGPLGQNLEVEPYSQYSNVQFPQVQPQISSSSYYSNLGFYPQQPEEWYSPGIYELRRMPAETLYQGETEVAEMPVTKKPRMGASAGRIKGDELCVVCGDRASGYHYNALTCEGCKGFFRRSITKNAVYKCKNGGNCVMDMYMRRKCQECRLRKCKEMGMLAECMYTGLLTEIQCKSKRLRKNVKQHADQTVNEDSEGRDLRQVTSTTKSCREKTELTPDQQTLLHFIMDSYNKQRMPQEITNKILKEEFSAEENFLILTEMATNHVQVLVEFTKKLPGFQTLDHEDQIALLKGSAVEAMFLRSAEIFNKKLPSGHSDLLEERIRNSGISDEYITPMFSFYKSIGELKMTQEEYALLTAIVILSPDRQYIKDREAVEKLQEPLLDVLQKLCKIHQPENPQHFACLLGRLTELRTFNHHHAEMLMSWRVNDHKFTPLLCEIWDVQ", "test": "NVS_NR_hFXR_Agonist: NovaScreen (NVS) Nuclear Receptor Binding Assay for human Farnesoid X Receptor Agonism (FXR) (AID 2283347)", "description": "NVS_NR_hFXR_Agonist is a biochemical, single-readout assay that uses extracted gene-proteins in a cell-free assay. Measurements were taken 1 hour after chemical dosing in a 384-well plate.NVS_NR_hFXR_Agonist is one of one assay component(s) measured or calculated from the NVS_NR_hFXR_Agonist assay. It is designed to make measurements of fluorescent resonance energy transfer, a form of binding reporter, as detected with fluorescent resonance energy transfer signals by Time-Resolved Fluorescence Resonance Energy Transfer (TR-FRET) technology.Data from the assay component NVS_NR_hFXR_Agonist was analyzed into 1 assay endpoint. This assay endpoint, NVS_NR_hFXR_Agonist, was analyzed in the positive analysis fitting direction relative to DMSO as the negative control and baseline of activity. Using a type of binding reporter, gain-of-signal activity can be used to understand changes in the binding as they relate to the gene NR1H4. Furthermore, this assay endpoint can be referred to as a primary readout, because the performed assay has only produced 1 assay endpoint. To generalize the intended target to other relatable targets, this assay endpoint is annotated to the nuclear receptor intended target family, where the subfamily is non-steroidal. […]"}},
  "note": "Inconclusive results are not listed. Some structures have more than one record in an assay (separate samples or runs), and their calls can disagree. Calls of active or inactive are those of the source. The calls were made as follows: active = hit-call score of the fitted dose curve at least 0.9, where 1 is the maximum; inconclusive = response in the unintended direction; inactive = score below 0.9.",
  "data": [
    {"smiles": "CCCCc1ccc(O)cc1", "values": [
      {"measurement": "outcome", "setting": "[1]", "result": "inactive"},
      {"measurement": "AC50", "setting": "[2]", "result": "41.4 µM (active)"},
      {"measurement": "AC50", "setting": "[3]", "result": "19.7 µM (active)"},
      {"measurement": "AC50", "setting": "[4]", "result": "19.7 µM (active)"},
      {"measurement": "AC50", "setting": "[5]", "result": "31.4 µM (active)"}
    ]},
    {"smiles": "Cc1cccc(N)c1", "values": [
      {"measurement": "outcome", "setting": "[2]", "result": "inactive"},
      {"measurement": "outcome", "setting": "[3]", "result": "inactive"}
    ]},
    {"smiles": "C=CC(=O)OCC(CC)(COC(=O)C=C)COC(=O)C=C", "values": [
      {"measurement": "AC50", "setting": "[1]", "result": "13.7 µM (active)"},
      {"measurement": "outcome", "setting": "[1]", "result": "inactive"}
    ]},
    {"smiles": "CCC(C)(C)c1ccc(O)cc1", "values": [
      {"measurement": "outcome", "setting": "[1]", "result": "inactive"},
      {"measurement": "AC50", "setting": "[2]", "result": "14.9 µM (active)"},
      {"measurement": "AC50", "setting": "[3]", "result": "8.61 µM (active)"},
      {"measurement": "AC50", "setting": "[4]", "result": "2.68 µM (active)"},
      {"measurement": "AC50", "setting": "[5]", "result": "7.2 µM (active)"}
    ]},
    {"smiles": "c1ccc(OP(Oc2ccccc2)Oc2ccccc2)cc1", "values": [
      {"measurement": "outcome", "setting": "[1]", "result": "inactive"},
      {"measurement": "outcome", "setting": "[2]", "result": "inactive"},
      {"measurement": "outcome", "setting": "[3]", "result": "inactive"},
      {"measurement": "outcome", "setting": "[4]", "result": "inactive"},
      {"measurement": "outcome", "setting": "[5]", "result": "inactive"}
    ]},
    {"smiles": "Nc1ccc(Sc2ccc(N)cc2)cc1", "values": [
      {"measurement": "AC50", "setting": "[1]", "result": "11 µM (active)"}
    ]},
    {"smiles": "O=P(OCC(Br)CBr)(OCC(Br)CBr)OCC(Br)CBr", "note": "(centres undefined)", "values": [
      {"measurement": "outcome", "setting": "[1]", "result": "inactive"},
      {"measurement": "outcome", "setting": "[2]", "result": "inactive"},
      {"measurement": "outcome", "setting": "[3]", "result": "inactive"},
      {"measurement": "AC50", "setting": "[6]", "result": "26.7 µM (active)"},
      {"measurement": "outcome", "setting": "[7]", "result": "inactive"},
      {"measurement": "outcome", "setting": "[5]", "result": "inactive"}
    ]},
    {"smiles": "CCCCN(CC)C(=O)SCCC", "values": [
      {"measurement": "AC50", "setting": "[1]", "result": "3.02 µM (active)"},
      {"measurement": "outcome", "setting": "[2]", "result": "inactive"},
      {"measurement": "outcome", "setting": "[3]", "result": "inactive"},
      {"measurement": "outcome", "setting": "[4]", "result": "inactive"},
      {"measurement": "outcome", "setting": "[6]", "result": "inactive"},
      {"measurement": "outcome", "setting": "[5]", "result": "inactive"}
    ]},
    {"smiles": "CC(C)(C)OOC(C)(C)C", "values": [
      {"measurement": "outcome", "setting": "[8]", "result": "inactive"},
      {"measurement": "outcome", "setting": "[2]", "result": "inactive"},
      {"measurement": "outcome", "setting": "[3]", "result": "inactive"},
      {"measurement": "outcome", "setting": "[4]", "result": "inactive"},
      {"measurement": "outcome", "setting": "[5]", "result": "inactive"}
    ]},
    {"smiles": "COCCOCCO", "values": [
      {"measurement": "outcome", "setting": "[1]", "result": "inactive"},
      {"measurement": "outcome", "setting": "[2]", "result": "inactive"},
      {"measurement": "outcome", "setting": "[3]", "result": "inactive"},
      {"measurement": "outcome", "setting": "[4]", "result": "inactive"}
    ]},
    {"smiles": "CCCN(CCC)c1c([N+](=O)[O-])cc(C(C)C)cc1[N+](=O)[O-]", "values": [
      {"measurement": "outcome", "setting": "[1]", "result": "inactive"},
      {"measurement": "AC50", "setting": "[2]", "result": "56.6 µM (active)"},
      {"measurement": "AC50", "setting": "[3]", "result": "36.8 µM (active)"},
      {"measurement": "AC50", "setting": "[4]", "result": "50 µM (active)"},
      {"measurement": "AC50", "setting": "[5]", "result": "56.9 µM (active)"}
    ]},
    {"smiles": "CC1(C)CN=C(NN=C(/C=C/c2ccc(C(F)(F)F)cc2)/C=C/c2ccc(C(F)(F)F)cc2)NC1", "values": [
      {"measurement": "AC50", "setting": "[1]", "result": "8.61 µM (active)"},
      {"measurement": "outcome", "setting": "[2]", "result": "inactive"},
      {"measurement": "outcome", "setting": "[3]", "result": "inactive"},
      {"measurement": "outcome", "setting": "[4]", "result": "inactive"},
      {"measurement": "AC50", "setting": "[6]", "result": "12.7 µM (active)"},
      {"measurement": "AC50", "setting": "[7]", "result": "44 µM (active)"},
      {"measurement": "outcome", "setting": "[5]", "result": "inactive"}
    ]},
    {"smiles": "CC(C)Nc1ccc(Nc2ccccc2)cc1", "values": [
      {"measurement": "outcome", "setting": "[1]", "result": "inactive"}
    ]},
    {"smiles": "O=S(=O)(c1ccc(O)cc1)c1ccc(O)cc1", "values": [
      {"measurement": "AC50", "setting": "[1]", "result": "4.77 µM (active)"},
      {"measurement": "AC50", "setting": "[2]", "result": "46.8 µM (active)"},
      {"measurement": "AC50", "setting": "[3]", "result": "36.7 µM (active)"},
      {"measurement": "AC50", "setting": "[4]", "result": "21.4 µM (active)"},
      {"measurement": "AC50", "setting": "[5]", "result": "29.2 µM (active)"}
    ]},
    {"smiles": "CCCCN(CCCC)SN(C)C(=O)Oc1cccc2c1OC(C)(C)C2", "values": [
      {"measurement": "outcome", "setting": "[1]", "result": "inactive"},
      {"measurement": "outcome", "setting": "[2]", "result": "inactive"},
      {"measurement": "outcome", "setting": "[3]", "result": "inactive"},
      {"measurement": "outcome", "setting": "[4]", "result": "inactive"},
      {"measurement": "outcome", "setting": "[5]", "result": "inactive"}
    ]}
  ]
}
